# Pf growth 96h – inhibits malaria parasite growth, 96 h | 320,000 compounds, 6.9% hits | Potency, µM (doses to about 28.7 µM), for inactives: at the top dose activity change, negative = inhibition, most hits filed as inhibitors | AID 504834 | P. falciparum luciferase reporter growth, 96 h; further: potency means the concentration at half of the fitted maximal effect; on the % scale 0 is the no-effect control and ±100 the full control effect
#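 Cell-based qHTS: luciferase-tagged P. falciparum in erythrocytes (2% hematocrit, 0.05% parasitemia final) incubated with compounds for 96 hours, 37 C, 5% CO2; luciferase detection reagent then added and luminescence measured.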
# Cycloheximide cs – counter-screen hit for Shiga toxin inhibitors, cycloheximide. cell reporter, cycloheximide protein synthesis inhibition counterscreen. max response, %. 300,000 compounds, 12% hits; in the data active means max response mostly above about 13%, no sharp cut-off; inactive means mostly below about 14%; further: read at 38.3 µM for the half of the compounds with a filed dose; 0% is about no effect
# Shiga toxin inh – blocks Shiga toxin action in Vero cells; Vero cells, Shiga toxin protein synthesis inhibition reporter; inhibition, % at 38.7 µM; 290,000 compounds, 9.2% hits; AID 2315; in the data active means inhibition mostly above about 28%, no sharp cut-off; inactive means mostly below about 43%; further: 0% is about no effect
# Pf growth 48h – inhibits P. falciparum growth in the first generation, 48 h. P. falciparum luciferase growth in erythrocytes, 48 h. Potency, µM (top dose mostly 28.7 µM), for inactives: at the top dose activity change, negative = inhibition, hits mostly inhibitors. 310,000 compounds, 5.9% hits; further: potency means the concentration at half of the fitted maximal effect; on the % scale 0 is the no-effect control and ±100 the full control effect
#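 Read-out is firefly luciferase luminescence from an integrated reporter in P. falciparum, so falling signal marks reduced parasite growth. Infected erythrocytes were at 2% hematocrit and 0.1% parasitemia (final) in Albumax-supplemented RPMI 1640.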
# HCMV antiviral – blocks human cytomegalovirus replication; HFF cells, HCMV-luciferase reporter, 72 h; active compounds read low; activity change, negative = inhibition, % at 57.5 µM; 410,000 compounds, 4.5% hits; in the data active means activity change below about -60%; inconclusive means no clear call, values can overlap the other calls; inactive means above about -39%; further: on the % scale 0 is the no-effect control and ±100 the full control effect
#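 Two-dose cell screen: HFF monolayers treated with compounds and infected with luciferase-expressing HCMV at 1 PFU/cell, 72 h at 37C, then lysed for luciferase measurement.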
# * = called active by the depositor; ? = inconclusive; nt = not tested or not shown. Hits are enriched below; roughly 20% of the tested compounds scored in any of these assays. Unless noted, the call rests on the fitted dose curve; in most records, active means well fitted inhibition curve with a large enough effect; inconclusive means small, poorly fitted or top-dose-only effect, or another doubt; inactive means no such curve, though single readings can be large or run the other way.
SMILES,Pf growth 96h,Cycloheximide cs,Shiga toxin inh,Pf growth 48h,HCMV antiviral
Cc1nn(-c2ccccc2)c(C)c1NC(=O)COC(=O)c1ccc(O)cc1O,?,-2,14,-1%,15
CCOC(=O)[C@H]1[C@H]2COc3ccc(OC)cc3[C@H]2N2C(=O)CN(Cc3ccccc3)C(=O)[C@@]12C,nt,nt,nt,nt,19
CCN1/C(=C/C(C)=C/c2sc3ccccc3[n+]2CC)Sc2ccccc21,?,-9,-21,?,-100*
CCOc1ccc(NC(=O)CN(C)C(=O)C2CCCC2)cc1OCC,0%,-6,-4,-16%,-18
C(#Cc1ccccc1)C[N+]1(CC#Cc2ccccc2)CCCC1,?,-1,4,2.3µM*,?
CN1CCc2nc(SCC(=O)OC(C)(C)C)c(C#N)cc2C1,-33%,35*,79*,54%,136
Clc1cc(Cl)c(OCCCCn2cncn2)c(Cl)c1,0.29µM*,1,-4,-11%,48
Cc1ccc(CN(C(=O)COc2ccc(Br)cc2)C2CCS(=O)(=O)C2)o1 (stereo unspecified),1%,-3,-9,-8%,-8
CCOC(=O)c1c(N)n(-c2cccc(OC)c2)c2nc3ccccc3nc12,nt,nt,nt,nt,2
COc1ccc(C2(c3ccc(OC)cc3)NC(=O)N(CC(=O)Nc3cc(C)ccc3OC)C2=O)cc1,?,33*,116*,?,23
Cc1cc(NC(=O)c2cccc(S(=O)(=O)N(C)C)c2)n(-c2ccccn2)n1,4.7µM*,-5,-8,nt,0
CCCn1nc(NC(=O)c2cccs2)c2cc3ccc(C)cc3nc21,?,-1,-1,2.9µM*,-28
Cc1ccc(Nc2cccc(C(F)(F)F)c2)nn1,nt,nt,nt,nt,25
CSc1snc(SCC(N)=O)c1C#N,-22%,-3,-29,9%,-12
CCOC(=O)c1sc2nc(N3CCOCC3)c3c(c2c1N)CCN(Cc1ccccc1)C3,9.3µM*,-4,-10,?,-31
Cc1ccccc1OCC(O)Cn1c(=N)n(Cc2ccccc2)c2ccccc21 (stereo unspecified),-17%,-5,-45,?,-74*
COCCN1C(=O)COCc2cc(-c3ccc4c(c3)OCO4)ccc21,nt,nt,nt,nt,26
COc1ccc(Nc2nc(N)nc(CSc3nnc(C)s3)n2)cc1,?,29*,56*,109%,57
COc1ccc(C(=O)O/N=C(\N)Cc2ccc(Cl)c(Cl)c2)cc1OC,17%,7,-1,4.1µM*,18
